Hits are enriched below; roughly 10% of the tested compounds scored in any of these assays.
VDR inhibitor = Inhibitors of the vitamin D receptor (VDR): qHTS; Vitamin D3 receptor (Homo sapiens), P11473; VDR-SRC2-3 peptide fluorescence polarization, 2 h; Potency, µM, without a hit: max response, negative = inhibition, usual class: inhibitors; actives 0.93% (n = 400,000); AID 504847, 2011; note: potency is the fitted concentration of half-maximal effect
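Reagent solutions, kept cold and dark, are dispensed first; compounds are then pinned in at 23 nl, plates briefly spun, and incubated 2 h at ambient temperature. Inhibition of VDR–SRC2-3 peptide binding is read by fluorescence polarization.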
Sfp PPTase inh = qHTS Assay for Inhibitors of Bacillus subtilis Sfp phosphopantetheinyl transferase (PPTase); AID 1490, 2009; actives 3.5% (n = 310,000); Potency, µM, inactives show largest response in the series, negative = inhibition, actives largely listed as inhibitors; Biochemical Sfp PPTase activity, qHTS;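 note: the enzyme is Sfp with the accession as filed and its product quenches rhodamine fluorescence; potency is the fitted concentration of half-maximal effect; 0% = enzyme reaction without inhibitor and -100% = no enzyme wells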
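Fluorescence-quenching assay with 15 nM Sfp, 5 uM rhodamine-CoA and 12.5 uM BHQ-2-labelled ybbR peptide in pH 7.6 Hepes/MgCl2 buffer. Enzyme was pre-incubated with compound for 15 min at room temperature. Rate was taken from the 30-min fluorescence change (525/598 nm).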
PLK1 PBD block = qHTS for Inhibitors of PLK1-PDB (polo-like kinase 1 - polo-box domain): Primary Screen. Plk1 PBD binding of FITC phosphopeptide, fluorescence polarization. Serine/threonine-protein kinase PLK1 (Homo sapiens), P53350. Potency, µM, for inactives: max response, negative = inhibition, actives largely listed as inhibitors. actives 2.8% (n = 360,000); note: potency is the fitted concentration of half-maximal effect; series mostly up to about 57 µM; nearly all actives have a fitted effect of over 65% in size
Target sequence (P53350 whole entry, looked up, the tested form may be a part): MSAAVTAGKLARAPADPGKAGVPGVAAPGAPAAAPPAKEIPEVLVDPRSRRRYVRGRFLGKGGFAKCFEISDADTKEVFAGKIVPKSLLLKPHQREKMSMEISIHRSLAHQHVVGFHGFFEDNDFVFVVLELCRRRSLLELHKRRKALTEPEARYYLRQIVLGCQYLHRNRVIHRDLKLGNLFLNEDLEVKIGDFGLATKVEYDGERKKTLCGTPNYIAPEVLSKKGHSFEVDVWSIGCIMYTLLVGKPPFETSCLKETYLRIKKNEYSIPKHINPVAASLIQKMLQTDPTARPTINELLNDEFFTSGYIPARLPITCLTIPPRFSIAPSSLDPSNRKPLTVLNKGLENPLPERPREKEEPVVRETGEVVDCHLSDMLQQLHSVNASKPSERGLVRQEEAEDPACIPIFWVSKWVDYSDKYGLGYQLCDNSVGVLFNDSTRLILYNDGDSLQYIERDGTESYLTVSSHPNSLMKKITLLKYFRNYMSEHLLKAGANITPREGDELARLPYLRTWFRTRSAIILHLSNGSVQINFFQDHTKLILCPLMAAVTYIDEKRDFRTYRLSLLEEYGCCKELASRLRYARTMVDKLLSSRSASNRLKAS
CCT modulator = High-Throughput Screening for Modulators of Cytosolic Chaperonin Activity | purified chaperonin ATPase assay, HTRF ADP detection, 30 min | activity change, % (concentration not given with the values), hits read low | actives 0.3% (n = 360,000) | AID 651819, 2012; in the data active = activity change below about -30%
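TRiC at 40 or 20 nM final (batch-dependent) in 30 mM Tris pH 7.4, 100 mM KCl, 5 mM MgCl2, 1 mM DTT, with compound at single 76 uM and 10 uM ATP, 30 min at 37 deg C. ADP detected by HTRF Transcreener, 665/615 ratio.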
G9a inh = qHTS Assay for Inhibitors of Histone Lysine Methyltransferase G9a; G9a H3K9 monomethylation, AlphaScreen, 2 h; Potency, µM (highest dose often 102 µM), for the others: at the top dose activity, negative = inhibition, hits mostly inhibitors; actives 8.8% (n = 350,000); note: potency is the fitted concentration of half-maximal effect; nearly all actives have a fitted effect of over 75% in size
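AlphaScreen detection with an anti-monomethyl H3K9 antibody quantified product after a 2 h room-temperature reaction containing 500 nM biotinylated H3K9 peptide, 20 µM SAM and 20 nM enzyme, which had been preincubated 15 min with compound.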
MmCpn inh = Inhibitors of TCP-1 ring complex (TRiC) of Methanococcus maripaludis (MmCpn): qHTS | Chaperonin Mm-Cpn (Methanococcus maripaludis) | purified Mm-Cpn ATPase, ADP Transcreener TR-FRET | Potency, µM (doses to about 76.9 µM), without a hit: top-dose activity, negative = inhibition, hits mostly inhibitors | actives 0.031% (n = 330,000); note: potency is the fitted concentration of half-maximal effect; nearly all actives have a fitted effect of over 80% in size
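ATP (10 uM final) was added to archaeal chaperonin (25 nM final) after 10 min exposure to test compound at 37°C; after 30 min further incubation, ADP was detected by competitive TR-FRET.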
* hit, by the source's call; ? = inconclusive; nt = no result given; [ ] = dose if it differs, or a comment. Unless noted, calls come from the whole dose curve; as a rule, active = well fitted curve in the direction sought with a large enough effect; inconclusive = small, poorly fitted or top-dose-only effect, or another doubt; inactive = no such curve, though single readings can be large; an effect the other way counts as inactive or inconclusive. Unless noted, % is set by controls: 0 for no effect and ±100 for the full control effect.

SMILES	VDR inhibitor	Sfp PPTase inh	PLK1 PBD block	CCT modulator	G9a inh	MmCpn inh
CCn1cc(C(=O)NC(C)c2ccccc2)c(=O)c2cc(S(=O)(=O)N3CCc4ccccc4C3)ccc21 (configuration not stated)	1%	nt	nt	nt	-1%[59 µM]	nt
COC(=O)NC(c1cccc(C)c1)[C@]1(C(C)=O)CCCC1=O (some centres not stated)	nt	29%	nt	nt	nt	nt
Cc1ccc(S(=O)(=O)NC(C)(C)CN2CCC(Cc3ccccc3)CC2)cc1	16%	?	-4%	1	7.9µM*	-1%
COc1ccc(NC(=O)c2cnn(-c3ccccc3)c2C)cc1	7%	12%	-4%	-1	10%[0.501 µM]	-1%
O=C(c1ccc(Br)s1)N(Cc1cccnc1)c1nc2ccc(F)cc2s1	1%	nt	nt	nt	?	nt
O=C(O)c1cccc(S(=O)(=O)Nc2ccc(O)c(Sc3nc4ccccc4s3)c2)c1	-27%	-2%	21µM*	0	nt	2%
CCOc1ccc(OCCC(=O)OCC(=O)Nc2ccc3c(c2)OCO3)cc1	11%	nt	-14%	0	45µM*	-1%
Clc1cccc(-c2nn3c(Cn4cnc5ccccc54)nnc3s2)c1	?	20µM*	11µM*	0	?	1%
COCCNC(=S)Nc1ccc(N2CCCCC2)cc1	32µM*	13µM*	3.8µM*	-2	8.9µM*	1%
O=C1c2cccnc2C(Nc2ccc(F)c(Cl)c2)N1Cc1cccs1 (configuration not stated)	-7%	-10%	-14%	-1	50µM*	-8%
COc1ccc(-n2nc(C(=O)Nc3ccc(Br)cc3C)c3c4ccccc4n(C)c3c2=O)cc1	-24%	nt	nt	nt	10%[59 µM]	nt
CCOc1ccc(S(=O)(=O)/N=C(\N)c2ccccc2)cc1	10%	18%	-14%	-5	35µM*	-27%
O=C(CN1CCN(c2ccccc2O)CC1)Nc1ccc([N+](=O)[O-])cc1Br	0%	-2%	-6%	2	?	7%
COc1ccccc1N1CCN(c2cc(C)nc3c(-c4ccc(Cl)cc4)c(C)nn23)CC1	2%	nt	nt	nt	6%[59 µM]	nt
CCOc1ccc(C2C(C(=O)c3ccc(C)o3)=C(O)C(=O)N2CCN2CCOCC2)cc1OC (configuration not stated)	-3%	-11%	-8%	2	18µM*	-1%
Cc1ccc(-n2c(O)c(/C=N/Nc3ccc(S(=O)(=O)N4CCOCC4)cc3[N+](=O)[O-])c3ccccc3c2=O)c(C)c1	?	-18%	?	-5	8.9µM*	0%
O=C(COC(=O)/C=C/c1ccco1)NCc1ccc(Cl)cc1	-10%	nt	-3%	2	7.9µM*	1%
Cn1c(-c2ccc(F)cc2)cnc1NCc1cccc([N+](=O)[O-])c1	1%	-25%	-5%	1	?	-5%
O=C1CC(N2CCN(c3ccc(F)cc3)CC2)C(=O)N1c1ccc(F)cc1 (configuration not stated)	-17%	7%	0%	-2	nt	0%
COc1ccc(C(=O)Nc2ccc(S(=O)(=O)N3CCOCC3)cc2)cc1OC	5%	21%	3%	0	-11%	2%
COc1ccc(-c2ccc(NC(=O)c3ccc(Br)o3)cc2)nn1	-15%	nt	-4%	4	45µM*	-1%
COc1ccc(OC)c(NC(=O)c2cc3c(n(-c4ccc(Cl)cc4)c2=O)CC(C)(C)CC3=O)c1	-1%	nt	nt	nt	0%[59 µM]	nt
Cc1cccc(CS(=O)(=O)c2ncc(Cl)c(C(=O)Nc3nc4ccc(F)cc4s3)n2)c1	-23%	nt	nt	nt	-2%[59 µM]	nt
Cc1ccc(Cl)cc1NC(=S)Nn1cnnc1	79µM*	11%	11µM*	-1	?	0%
CO[C@@H]1[C@@H]2OP(=O)(O)OC[C@H]2O[C@H]1n1c(Sc2ccc(Cl)cc2)nc2c(N)ncnc21	11%	19%	nt	nt	21%[59 µM]	nt
SMILES	VDR inhibitor	Sfp PPTase inh	PLK1 PBD block	CCT modulator	G9a inh	MmCpn inh
CCCCC[C@@H]1C=C(C(=O)O)[C@H](c2ccc(Cl)c(Cl)c2)N1S(=O)(=O)c1ccc(C)cc1	?	nt	27µM*	-1	nt	1%
COC(=O)c1ccc(NC2c3ncccc3C(=O)N2Cc2cccs2)cc1 (configuration not stated)	-11%	-9%	-21%	-4	?	-6%
NC(=O)[C@@H]1CCCCNc2c(F)cc([N+](=O)[O-])cc2C(=O)N[C@@H](CC(=O)O)C(=O)NCC(=O)N1	-1%	17%	5%	2	?	-1%
COc1cccc(CNC(=O)CN2C(=O)CCn3nc(-c4cn(C)c5ccccc45)cc32)c1OC	17%	nt	nt	nt	3%[59 µM]	nt
COc1cc(C(=S)N2CCOCC2)ccc1OC(=O)c1ccccc1C	3%	-15%	-22%	0	nt	0%
COc1ccc(N2CC(NC(=O)CCCc3ccccc3)CC2=O)cc1 (configuration not stated)	14%	nt	nt	nt	6%[59 µM]	nt
CCOC(=O)c1c(Nc2cccc(C)c2)nnc(-c2ccccc2)c1-c1ccccc1	-6%	nt	nt	nt	?	nt
Cc1c(C)c2c(cc(C)c3c(-c4ccccc4)coc32)oc1=O	13%	nt	nt	nt	-27%[59 µM]	nt
CCOC(=O)c1c(NC(=O)Cn2cnc([N+](=O)[O-])n2)sc(C)c1C	-10%	6%	24µM*	0	28µM*	1%
O=C(O)/C=C/c1ccc(S(=O)(=O)NCc2cccnc2)cc1	?	15%	24µM*	-1	23%[59 µM]	0%
COc1cccc(-c2nc(CS(=O)(=O)CC(=O)NCc3ccc(C)cc3)c(C)o2)c1	-12%	nt	nt	nt	-17%[59 µM]	nt
Cc1ccc(C(C)C)cc2c(C)ccc1-2	-5%	-4%	-16%	1	13µM*	nt
Cc1ccc(C(=O)CC2(O)C(=O)N(C)c3ccccc32)s1 (configuration not stated)	21%	?	-2%	0	45µM*	-21%
CCc1cccc(-n2nnc(-c3nc(-c4ccc5c(c4)OCO5)no3)c2C)c1	14%	nt	nt	nt	-4%[59 µM]	nt
COc1cc(/C=C2\C(=N)N3N=C(S(C)(=O)=O)SC3=NC2=O)ccc1OCCOc1ccccc1C	?	?	?	-5	25µM*	-2%
O=C(CSc1oc(-c2ccco2)nc1S(=O)(=O)c1ccc(Br)cc1)c1ccccc1	5%	nt	nt	nt	-50%[59 µM]	nt
O=C1C2C3C=CC(C3)C2C(=O)N1CN(Cc1ccccc1)CN1C(=O)C2C3C=CC(C3)C2C1=O (configuration not stated)	-6%	-2%	-18%	-2	-3%[59 µM]	0%
Cc1cc(C)c2c(=O)cc(CSc3nnc(-c4ccccc4)n3C)[nH]c2c1	9%	nt	nt	nt	23%[59 µM]	nt
CCOC(=O)NC(N(O)c1cccc(Cl)c1)C(Cl)(Cl)Cl (configuration not stated)	32µM*	11µM*	?	0	40µM*	0%
COc1ccc(Nc2nc(-c3ccc(OC)cc3)c(CCC(=O)O)s2)cc1	?	12%	-18%	1	?	-1%
COc1cc2[nH]c(=S)nc(NCc3cccs3)c2cc1OC	1%	0%	-14%	1	28µM*	0%
